Here are results for 66 sequences from PubChem BioAssay AID1159506 (National Center for Advancing Translational Sciences (NCATS), 2015).

Over roughly 59,000 sequences, the read-out has its median near -0.00055; the lowest 2% begin near -2. Many of the other results were omitted from the sample, so the lowest values are more common in it than they were.

This test is described as follows: Identification of proteins required for the processing of the EWS-FLI1 nascent transcript.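 Note: robust z of luciferase light less the median z of siRNAs with the same seed.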 The conditions noted are these: TC32 Ewing sarcoma NR0B1-luc vs CMV-luc (EWS-FLI1 target promoter against control promoter), 48 h; screened at 20 nM (by protocol). The method, boiled down: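 TC32 Ewing sarcoma cells carrying NR0B1-promoter or CMV-promoter luciferase reporters were reverse-transfected with single siRNAs at 20 nM, three per gene genome-wide. Luminescence was read after 48 h and normalized to non-targeting controls.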
The sequence AAUCUGAGAACAGACCGUG against MXD4 showed a seed-corrected z-score of 1.77.

Sequence UUCGUAUUCAACUGACUGC against TCP11L1 yielded a seed-corrected z-score of 1.06.

For the sequence UUUCCUCUAGGAAGCAUCU against TRIM17, the seed-corrected z-score is 0.172.

In turn, AAAGAGGAAACGGUAGGCC against JAGN1 came in with a seed-corrected z-score of -2.67.

Turning to UGCUUGUCUCGGUUAAUGC against NCF2, the seed-corrected z-score is -0.104.

As for UUAAAUUCUUGGAAGUAGA against SCNN1B, the seed-corrected z-score was 0.779.

UGAUAUAGGAGUUAGACUG against KRTAP2-2 had a seed-corrected z-score of 0.0896.

Consider UGGGUAUACAGUCAUCAUC against SLC38A9, for which the seed-corrected z-score was -2.9.

As for AAGAUAAUAAAAACGUAGG against SLC2A14, the seed-corrected z-score is 0.0262.

With UGUUGACAAACCAUCUUUC against PDPN, the seed-corrected z-score is 0.381.

Sequence UUAGGCUUAUUUCCCGCUC against BTN3A2 yielded a seed-corrected z-score of -0.656.

With UAAAUUUGCCCUGCUCUUG against OR2B11, the seed-corrected z-score amounted to 0.408.

Regarding AAACUUUCUCCUUAAGGCC against PRR11, the seed-corrected z-score is -0.21.

On to UCUGUUUUCAGGUGCAUCC against AHRR, for which the seed-corrected z-score is -0.835.

Turning to UACUGAAUCACUCCCUUGA against GALK1, the seed-corrected z-score was -0.0112.

AUGGAGGUAAUGACGAUCA against UPK3B: the seed-corrected z-score was -2.86.

Sequence UUUCAGAUCAUACUCGCCG against VPS33B gave a seed-corrected z-score of 0.89.

The sequence ACAGUACAUAGUAGGGUGG against PRR34 had a seed-corrected z-score of -2.82.

UCAUCUAGAAGAAUAUUCU against SGK494: the seed-corrected z-score was found to be 0.387.

The sequence UUUAGGAACCUUGACUAGC against GTF2F2 returned a seed-corrected z-score of 0.153.

As to UCUUUAGGAAUGUAAAGCC against SKIV2L2, the seed-corrected z-score is 0.824.

Regarding UAUCUAAUUUUGGAAUCUC against VRK1, the seed-corrected z-score turned out to be -0.281.

In the case of AAAUGGUCCAGAAUCCAGC against FOXN2, the seed-corrected z-score was 0.634.

With UUUGGUGCAAAAACCGUGU against WTIP, the seed-corrected z-score is -2.

In the case of UCCGAAAGCACCACGAUGA against SIGIRR, the seed-corrected z-score was 0.222.

In turn, AUAUGUUCAAGGUGAUUCG against OR6K2 returned a seed-corrected z-score of -0.456.

UCAGGUAGCAGGGUAUUGG against LTA4H showed a seed-corrected z-score of -0.0663.

For the sequence UGUCUUUCAAACGUAGGCC against ZNF792, the seed-corrected z-score is -3.5.

UUAGAGAAUAUGCCCAUGA against FGD3 came in with a seed-corrected z-score of -1.11.

Regarding UUCAUGACUCUUGCAUUCC against ZNF473, the seed-corrected z-score was -0.227.

Regarding UUAUUAGAGAGAAAAGCAC against PRAC1, the seed-corrected z-score is 0.7.

UACAUGCUCCGCACAGUCC against NOTCH1 returned a seed-corrected z-score of -0.17.

UAGACAACAUCAGUGAUCC against RPS8P4: the seed-corrected z-score was 0.47.

Sequence AGUCGAAUAACAUAUAUCC against NBPF14 showed a seed-corrected z-score of -2.13.

For the sequence UCUACAUCAAUAACAGAGG against C5orf28, the seed-corrected z-score was 0.545.

In the case of UAGUAAAUGAACGAAGGCG against MAD2L1, the seed-corrected z-score was determined as 0.0839.

Sequence UUCAUGACAAAGCUUGACC against PFN1P3 showed a seed-corrected z-score of -0.053.

In turn, UCUCGUAGAACAUUGCUGG against VPS53 came in with a seed-corrected z-score of -0.933.

For AUUCUUACAAUCUAAAGGC against SUPT7L, the seed-corrected z-score is 0.435.

In turn, UCUCUGUCCUCAAAAGUGG against CLCN4 had a seed-corrected z-score of -0.277.

UGUUUCUCUGACUUGAGUG against IFI27L2 displayed a seed-corrected z-score of -2.28.

On to UUCUCUAUCUCAUGAAUCC against RAB19, for which the seed-corrected z-score is 0.0141.

For the sequence UUUCAGCUUAGGAAAGGCA against KRTDAP, the seed-corrected z-score is -4.29.

For the sequence AAUCUCAUGAGUUGCAACC against MMP26, the seed-corrected z-score was -0.158.

Consider UAAGGUUGGUGACUGGAGA against MUC6, for which the seed-corrected z-score is -0.303.

UGAAUUUCUCGAAUCUGUG against SF3B1 registered a seed-corrected z-score of -4.69.

Take UCUAGAUCACCAAACAUCA against OR1N1: the seed-corrected z-score was 0.571.

AACGUGUCACCACAUAUGG against MAPK10 showed a seed-corrected z-score of -2.05.

UUCCAGACCAUGAGAUGCC against PIGO had a seed-corrected z-score of -0.121.

UGAAACACCAUUAAAACGG against TDG: the seed-corrected z-score is 0.355.

Sequence UACGCUCCAACCAUCAUAG against KIAA0368 showed a seed-corrected z-score of -0.0559.

AAAGAUUGAGGUGGUAUGC against YTHDF3 had a seed-corrected z-score of -2.48.

Take UAACGAAUAAUUUCUGCUC against HPGDS: the seed-corrected z-score was -0.285.

Take UUGAGUGAGAAGAUCAGUG against PAH: the seed-corrected z-score was -0.365.

UUAGUUGCUGACUUUCUCC against TRAPPC9 came in with a seed-corrected z-score of -2.06.

UGAGAUAUGCGACAGAUGG against ACOX2 came in with a seed-corrected z-score of -0.67.

In turn, UAAGUAGACGUGCAGAUCA against MFSD6L displayed a seed-corrected z-score of 0.136.

In turn, UCAUGUAUAAACAGUCGCC against ALDH7A1 showed a seed-corrected z-score of 0.368.

AAUGUUGACACGUCUCCUG against TOB1 had a seed-corrected z-score of 0.235.

The sequence UGCUUUGUCGUAAUCUUCC against UNC45A had a seed-corrected z-score of -0.29.

AAUGGUUUCACCGGCAGCG against IFRD2 returned a seed-corrected z-score of -2.09.

UUGGGUCCGACAGUGAAGA against FAAP20: the seed-corrected z-score amounted to 0.502.

On to UUUACAGCUGAUGAUAUGG against RWDD4, for which the seed-corrected z-score was -0.249.

UUUAUUACAAUCCAAAAGU against HCST returned a seed-corrected z-score of 0.824.

UUUAAGGGUAUUACGAGUG against GGPS1 came in with a seed-corrected z-score of 0.153.

UAUCUUCACUGGGUUCAUG against IRF6 showed a seed-corrected z-score of 2.07.
